# Source: the supplement of paper PMC8728848
# Only a selection was taken, and the strongest signals are over-represented in it overall.
# B1: SBD (Rhizopus oryzae), P07683 (protein)
# chain: ASIPSSASVQLDSYNYDGSTFSGKIYVKNIAYSKKVTVVYADGSDNWNNNGNIIAASFSGPISGSNYEYWTFSASVKGIKEFYIKYEVSGKTYYDNNNSANYQVS
# How the values were obtained:
# Assay in all cases: glycan array binding signal (z-score within array); higher = stronger binding
# Details in all cases: glycan notation: IUPAC condensed, linker removed
# [1] = target: Neu5Ac(a2-3)Gal(b1-4)GlcNAc(b1-3)Gal(b1-4)[Fuc(a1-3)]GlcNAc
# How it was run: (§1)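 Columns mapping to the same glycan were averaged after glycan names were converted to IUPAC-condensed notation. The data come from 3228 arrays in the Consortium for Functional Glycomics database, limited to those with an available protein sequence. Binding is reported as a within-array Z-score averaged across arrays of one protein sequence and across linkers.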
# [2] = target: Neu5Ac(a2-3)Gal(b1-4)[Fuc(a1-3)]GlcNAc(b1-3)GalNAc
# How it was run: as §1
# [3] = target: Neu5Ac(a2-6)Gal(b1-4)GlcNAc(b1-2)Man(a1-3)[Gal(b1-4)GlcNAc(b1-2)Man(a1-6)]Man(b1-4)GlcNAc(b1-4)GlcNAc
# How it was run: as §1
# [4] = target: Neu5Ac(a2-6)Gal(b1-4)GlcNAc(b1-2)Man(a1-6)[GlcNAc(b1-2)Man(a1-3)]Man(b1-4)GlcNAc(b1-4)GlcNAc
# How it was run: as §1
# [5] = target: Neu5Ac(a2-6)GlcNAc(b1-4)GlcNAc
# How it was run: as §1
# [6] = target: Neu5Ac9Ac(a2-6)Gal(b1-4)GlcNAc
# How it was run: as §1
binder,measurement,setting,value
B1,glycan array binding signal (z-score),[1],-0.067
same,glycan array binding signal (z-score),[2],3.37
same,glycan array binding signal (z-score),[3],-0.457
same,glycan array binding signal (z-score),[4],0.349
same,glycan array binding signal (z-score),[5],0.158
same,glycan array binding signal (z-score),[6],-0.195
